Paper PMC4336329 (PLoS ONE, 2015)
Screen size: about 310,000 compounds; about 14,000 (4.5%) showed an effect of 50% or more. Effects have a minus sign here. Shown is part of a subset that was picked to be rich in strong results.

Each molecule was assayed against human ether-à-go-go-related gene (hERG) potassium channel (human, UniProt Q12809) (assay: primary screen, population patch clamp on CHO cells stably expressing hERG; higher = less effect of the substance).
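Also: peak tail current of the secondary pulse compared with the same well before compound.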

Chain of human ether-à-go-go-related gene (hERG) potassium channel (Q12809 whole entry, looked up): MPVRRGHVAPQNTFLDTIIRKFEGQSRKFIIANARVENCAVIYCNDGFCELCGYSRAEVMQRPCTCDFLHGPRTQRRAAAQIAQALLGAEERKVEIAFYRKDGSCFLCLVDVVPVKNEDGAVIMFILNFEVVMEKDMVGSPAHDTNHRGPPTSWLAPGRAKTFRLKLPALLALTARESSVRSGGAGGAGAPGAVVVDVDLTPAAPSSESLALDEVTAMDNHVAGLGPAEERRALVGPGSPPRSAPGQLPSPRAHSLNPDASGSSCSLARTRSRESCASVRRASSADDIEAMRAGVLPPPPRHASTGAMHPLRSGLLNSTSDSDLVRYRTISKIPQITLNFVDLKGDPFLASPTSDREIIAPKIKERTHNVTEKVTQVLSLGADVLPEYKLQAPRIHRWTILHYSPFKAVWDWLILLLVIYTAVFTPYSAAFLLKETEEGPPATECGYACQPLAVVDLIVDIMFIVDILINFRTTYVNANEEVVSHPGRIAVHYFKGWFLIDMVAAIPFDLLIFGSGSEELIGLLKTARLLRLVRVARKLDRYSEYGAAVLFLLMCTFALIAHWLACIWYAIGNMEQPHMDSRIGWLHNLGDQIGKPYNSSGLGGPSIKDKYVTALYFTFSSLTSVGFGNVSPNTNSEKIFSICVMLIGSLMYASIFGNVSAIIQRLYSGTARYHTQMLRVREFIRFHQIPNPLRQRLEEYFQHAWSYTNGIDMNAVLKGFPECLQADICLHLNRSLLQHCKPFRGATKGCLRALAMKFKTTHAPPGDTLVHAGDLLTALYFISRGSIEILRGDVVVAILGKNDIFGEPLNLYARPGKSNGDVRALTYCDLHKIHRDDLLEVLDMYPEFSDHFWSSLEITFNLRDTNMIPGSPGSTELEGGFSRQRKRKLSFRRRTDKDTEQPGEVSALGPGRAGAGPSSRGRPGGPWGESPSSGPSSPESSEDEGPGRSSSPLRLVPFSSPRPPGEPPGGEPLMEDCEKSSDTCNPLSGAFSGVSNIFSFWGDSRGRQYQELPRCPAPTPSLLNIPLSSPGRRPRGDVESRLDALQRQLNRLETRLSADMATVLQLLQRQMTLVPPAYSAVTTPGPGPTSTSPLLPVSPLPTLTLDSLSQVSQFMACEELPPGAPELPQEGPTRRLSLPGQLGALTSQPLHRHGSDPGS

| Structure (SMILES) | hERG current change (%, negative = inhibition) at 10uM [%] |
| --- | --- |
| COc1ccc(CNCCc2c(C)[nH]c3ccc(OC(F)(F)F)cc23)c(OC)c1.O=C(O)C(=O)O | -51 |
| CCOc1ccc(NC(=O)c2sc3nc(C)nc(N4CCOCC4)c3c2C)cc1 | -50.7 |
| Cc1ccc2oc(=O)c3cc(C(=O)N4CCN(C(=O)c5ccco5)CC4)sc3c2c1 | -21.5 |
| COc1ccc(NC(=O)CSCC(=O)N2CCN(C(=O)c3ccco3)CC2)cc1 | -55.1 |
| O=C(O)C1=C[C@H](c2ccc(Br)cc2)C[C@H](OCc2ccc(CO)cc2)O1 | 15.1 |
| CC(CCc1ccccc1)NC(=O)CNC(=O)N1CC(=O)Nc2ccccc21 (centres unmarked) | -2.77 |
| COc1ccc(C2=Nn3c(nnc3-c3ccncc3)SC2)cc1OC | -70.8 |
| COC(=O)c1ccc2c(=O)n(CCN3CCOCC3)c(SCC(=O)Nc3cccc(OC)c3)nc2c1 | -37.9 |
| CN(CC(=O)N1CCN(c2ccc(F)cc2)CC1)S(=O)(=O)c1ccc(F)cc1 | -53.2 |
| Cc1ccc(S(=O)(=O)Nc2cc(C(=O)Nc3cc(C)cc(C)c3)ccc2Cl)cc1 | -5.44 |
| CCC(=O)Nc1nc2ccccc2n1CCN(CC)CC | -14.1 |
| CCN(CC)CCn1c(NC(=O)c2ccc(C(F)(F)F)cc2)nc2ccccc21 | -25.7 |
| CCSc1nc2cc(OC)c(OC)cc2c(=O)n1CC | -2.16 |
| CSc1ccc(CN2CCCC(CNC(=O)c3ccc(F)cc3)C2)cc1 (centres unmarked) | -70.8 |
| Cc1nn(Cc2ccccc2Cl)c(C)c1C(=O)N1CCN(c2ccccc2)CC1 | -58.6 |
| Cc1nnc(SCCN2CCOCC2)n1-c1cccc(Cl)c1.O=C(O)C(=O)O | -4.95 |
| COc1cccc(CN(C)C(=O)c2ccc3nccnc3c2)c1 | -6.89 |
| Cc1ccc2oc(=O)c3cnn(CC(=O)NCCc4ccsc4)c3c2c1 | -12.2 |
| CN1CCC(=NNC(=O)COc2ccc(Cl)cc2)CC1 | 17.4 |
| CCc1ccc(NC(=O)C2CCCCC2C(=O)O)cc1 (centres unmarked) | 11.8 |
| CCOC(=O)c1cc(-c2ccncc2)nc2c1c(C)nn2-c1ccccn1 | -63.3 |
| CCN(Cc1cc2ccccc2[nH]c1=O)C(=O)C1CCCCC1 | -13.3 |
| Cn1c(=O)c2c(SCC(=O)NCc3ccco3)nc(-c3ccccc3Cl)nc2n(C)c1=O | -1.4 |

| Structure (SMILES) | hERG current change (%, negative = inhibition) at 10uM [%] |
| --- | --- |
| COc1cccc(N2CCN(C(=O)c3ccc(CS(=O)Cc4ccccc4Cl)o3)CC2)c1 (centres unmarked) | -70.7 |
| Cc1cc(NC(=O)c2cccc(S(=O)(=O)N3CCC(C)CC3)c2)no1 | 0.978 |
| COc1ccc(-c2nnnn2C)cc1S(=O)(=O)Nc1ccc(C)cc1C | -7.53 |
| CNC(=S)Nc1cc(OC)c(NC(=O)c2ccco2)cc1OC | 14.9 |
| Cc1cc(C)n(Cc2ccc(C(=O)O)o2)n1 | 11.5 |
| CCOc1c(Cl)cc(CNc2ccc(S(N)(=O)=O)cc2)cc1OC | -3.11 |
| O=C(COC(=O)c1ncc(Cl)c(Cl)c1Cl)NNC(=O)c1ccccc1 | -1.26 |
| CCc1ccc(-c2cc(C(=O)Nn3cnnc3)c3ccccc3n2)cc1 | 10.7 |
| O=C(CS(=O)(=O)c1ccc(F)cc1)Nc1nccs1 | 9.06 |
| C/C(Cn1cnc([N+](=O)[O-])n1)=N\NC(=O)c1ccccc1O | 8.06 |
| CCN(Cc1ccccc1)S(=O)(=O)c1ccc(C(=O)N(CCCN(C)C)c2nc3cc4c(cc3s2)OCCO4)cc1.Cl | -27.5 |
| CCOC(=O)C1CCCN(c2c(N3CCN(C)CC3)c(=O)c2=O)C1 (centres unmarked) | 8.41 |
| N#Cc1c(Cl)nsc1NC(=O)c1ccccc1 | 8.24 |
| O=C(O)c1ccc(CSc2nnnn2-c2ccc(F)cc2)cc1 | -9.84 |
| Cc1cc(NC(=O)CSc2nnc(-c3cccnc3)n2C2CCCCC2C)no1 (centres unmarked) | 3.83 |
| COc1ccc(-c2csc(-c3cccnc3)n2)cc1C | -3.79 |
| CSc1ccccc1NC(=O)Cc1ccccc1 | 13.8 |
| COC(=O)c1ccc(CSc2nnc3c(Cl)cc(Cl)cn23)o1 | 10.9 |
| O=C(NCCc1c[nH]c2ccccc12)/C(=C/c1ccco1)NC(=O)c1ccco1 | -42.5 |
| CC1NC(=O)N(C)[C@@H]2NC(=O)N(C)C(c3ccc([N+](=O)[O-])cc3)[C@@H]12 (some centres unmarked) | 7.29 |
| O=C(Nc1ccc(F)cc1)N1CCN(C(=O)C2CCCO2)CC1 (centres unmarked) | 2.96 |
| O=C(Nc1ccccc1)c1ccc[n+](Cc2ccc([N+](=O)[O-])cc2)c1.[Br-] | -4.25 |
| Cc1ccccc1NS(=O)(=O)c1cccc2nonc12 | 2.34 |

| Structure (SMILES) | hERG current change (%, negative = inhibition) at 10uM [%] |
| --- | --- |
| Cc1ccc(S(=O)(=O)N2CCOCC2)cc1NC(=O)C1=NN(c2ccccc2)C(=O)CC1 | -18 |
| CCOc1cc(C(=S)N2CCOCC2)ccc1OS(=O)(=O)c1ccccc1 | -10 |
| CCOC(=O)CSc1nc2ccccc2c(=O)n1CC(C)C | -35.3 |
| Cc1nn(-c2cccc(Cl)c2)c2nc(-c3ccco3)cc(C(=O)O)c12 | 19 |
| CCC(C)c1ccccc1NC(=O)CN1CCN(C/C=C/c2ccccc2)CC1 (centres unmarked) | -60.4 |
| CCN(CC)CCOc1ccc2c(c1)C(=NO)c1cc(OCCN(CC)CC)ccc1-2.Cl | -16.4 |
| CCCCNC(=O)c1cn(CC)c2cc(N3CCN(C(=O)c4ccco4)CC3)c(F)cc2c1=O | -33.8 |
| COc1ccc(C(=O)C2CCCN(Cc3ccccn3)C2)c(OC)c1 (centres unmarked) | -55.7 |
| Cc1ccn2c(=O)nc(SCc3cccc(C(F)(F)F)c3)nc2c1 | -51.5 |
| CN(C)CCCN(Cc1ccccc1)C(=S)Nc1ccc(F)c(Cl)c1 | -24.3 |
| CCN1CCN(C(=O)c2ccc(CNS(=O)(=O)c3cccc(OC)c3)cc2)CC1 | 40.7 |
| Cc1cccc(C(=O)Oc2ccccc2/C=N/NC(=O)c2ccc(NC(=O)C(C)(C)C)cc2)c1 | -4.88 |
| C=CCn1c(SCc2ccc(C#N)cc2)nnc1-c1cccc(OC)c1 | -67.4 |
| Cc1cccc(NC(=O)c2cc(NC(=O)c3ccco3)ccc2Cl)n1 | -29.1 |
| Cc1ccnc(NC(=O)c2cccc(S(=O)(=O)N3CCOCC3)c2)c1 | -18.9 |
| Cc1ccc(S(=O)(=O)N2CCN(C(=O)COC(=O)CCOc3ccccc3)CC2)c(C)c1 | 1.16 |
| CC1(C)OC2CC3C4CC(F)C5=CC(=O)C=CC5(C)C4(F)C(O)CC3(C)C2(C(=O)CO)O1 (centres unmarked) | -7.01 |
| COc1ccc(S(=O)(=O)N2CCCCCC2)cc1C(=O)N(C)Cc1ccccc1F | -53.2 |
| Cc1ccc(/C=C/C(=O)Nc2nnc(SCc3ccc(C#N)cc3)s2)o1 | -11 |
| Cn1cc(C(c2ccccn2)c2cn(C)c3ccccc23)c2ccccc21 | 8.3 |
| Cc1ccc(S(=O)(=O)N(CC2CO2)c2ccccc2[N+](=O)[O-])cc1 (centres unmarked) | 13.1 |
| COc1ccc(S(=O)(=O)Nc2c(NC3CCCCC3)c3ccccc3oc2=O)cc1OC | -6.99 |
| CC(=O)c1ccc(N2CCN(C(=O)Cn3cnc(S(=O)(=O)N4CCCCC4)c3)CC2)cc1 | 7.48 |

| Structure (SMILES) | hERG current change (%, negative = inhibition) at 10uM [%] |
| --- | --- |
| COc1ccc(OCC(O)CN2CC(C)OC(C)C2)cc1.Cl (centres unmarked) | 17.5 |
| COc1ccc(-c2cn(Cc3ccc(C(N)=O)cc3)c(-c3ccc(Cl)nc3)n2)cc1 | -71.4 |
| Cc1cc(C)cc(NC(=O)[C@@H](NC(=O)c2ccco2)C(C)C)c1 | 5.62 |
| Cc1ccc2cccc(Oc3ccc([N+](=O)[O-])cc3[N+](=O)[O-])c2n1 | -7.96 |
| FC(F)(F)c1ccccc1CN1CCC(Cc2ccccc2)CC1 | 12 |
| c1cc(-c2nnn(CCOCCn3nnc(-c4ccncc4)n3)n2)ccn1 | -0.329 |
| Cc1cc(OC(C)C(=O)NCCN2CCOCC2)c2c(C)c(C)c(=O)oc2c1 (centres unmarked) | 9.89 |
| C/C(=N\NC(=O)c1nnn(-c2nonc2N)c1CN1CCCCCC1)c1ccc(Br)cc1 | 24.6 |
| O=C(CN1CCN(Cc2ccc(Cl)cc2)CC1)N/N=C/c1ccccc1F | -68.7 |
| CC(=O)Nc1ccc(SC[C@H](Cc2ccccc2)N2CC[C@@H](C(C)(C)C)CCC2=O)cc1 | 5.23 |
| CN1CCN(CCCOc2ccc(-c3ccccc3)cc2)CC1.Cl | -69.1 |
| O=C(NC1CCN(Cc2ccccc2)CC1)C1COc2ccccc2O1 (centres unmarked) | -57.5 |
| N#CC(C(=O)NC1CC1)c1nc2ccccc2nc1N1CCN(C/C=C/c2ccccc2)CC1 (centres unmarked) | -58.9 |
| CCN(C(=O)c1ccc(Cl)c([N+](=O)[O-])c1)c1ccccc1 | -5.95 |
| Cc1sc2ncnc(N3CCC(C(=O)Nc4ccc(C#N)c(Cl)c4)CC3)c2c1C | -7.2 |
| CN1CCN(/N=C/c2ccc(-c3ccc([N+](=O)[O-])cc3)o2)CC1 | -66 |
| O=C(c1ccccc1C(=O)N1CCN(c2ccccc2F)CC1)N1CCN(c2ccccc2F)CC1 | -31 |
| COc1cccc(CN2CC(C(=O)NCc3cccc(N4CCCC4)c3)CCC2=O)c1 (centres unmarked) | -5.08 |
| CCOc1ccc(/C=N/NC(=O)c2[nH]c3ccc(C)cc3c2C)cc1 | 12.4 |
| O=C(O)CCCCn1c(SCc2cc(=O)n3cc(Cl)ccc3n2)nc2ccsc2c1=O | 2.87 |
